High-throughput results deposited in PubChem by several laboratories.
CR mimetic SO: yeast age-related superoxide inhibition as caloric restriction mimetic; S. cerevisiae aged cells, superoxide DHE fluorescence; hits give low values; superoxide response (% of plate mean), % at 10 µM; 330,000 compounds, 0.18% hits; AID 2690;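 active means superoxide response under a set limit, about three screen SD below normal, cut at about 65% in these data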;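 further: yeast aged for seven days with compound at 30 °C before DHE staining; 100% = average MFI of all compound-treated wells on the plate with controls excluded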
tim23-1 inh: inhibits growth of tim23-1 mutant yeast | S. cerevisiae tim23-1 growth, BacTiter-Glo luminescence, 24 h | inhibition, % at 20 µM | 330,000 compounds, 1.3% hits | AID 463212;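 active means growth inhibition of the mutant yeast at or above 50%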;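 further: temperature-sensitive mutant grown at 25 °C; plate controls were DMSO-treated mutant yeast for no effect and medium wells lacking yeast for full effect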
tim10-1 inh: growth inhibitors of tim10-1 mutant yeast; 330,000 compounds, 2.2% hits; inhibition, % at 20 µM; S. cerevisiae tim10-1 ts strain growth, BacTiter-Glo, 24 h;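 active means inhibition of at least 40%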;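 further: mutant grown at 25 °C; 0% = DMSO wells with yeast and 100% = wells holding no yeast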
NALP3 yeast inh: NALP3 inhibition in yeast; Yeast reconstituted NLRP3/ASC/caspase-1, beta-gal luminescence, 24 h; inhibition, % at 10 µM; 330,000 compounds, 0.39% hits; AID 2825;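 active means inhibition of 50% or more; inactive means inhibition below 50%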;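 further: plate controls were induced DMSO wells for no effect and uninduced yeast grown without galactose for full effect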
TIM10 inh: growth inhibitors of TIM10 yeast strain; S. cerevisiae TIM10 strain growth, BacTiter-Glo luminescence, 24 h; inhibition, % at 10 µM; 330,000 compounds, 1.4% hits;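 active means inhibition of 40% or more at the single tested concentration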;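 further: wild-type TIM10 isogenic control strain grown at permissive 25 °C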
tim10-1 confirm: confirmation of tim10-1 mutant yeast growth inhibitors; shares compounds with tim10-1 inh; S. cerevisiae tim10-1 ts strain growth, BacTiter-Glo, 24 h; inhibition, % at 20 µM; 7,400 compounds, 56% hits;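 active means inhibition of yeast growth at or above a set limit in either of two repeat tests at 20 µM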;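 further: tim10-1 mutant grown at permissive 25 °C to find synthetic lethal compounds; 0% = DMSO yeast wells and 100% = medium wells without yeast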
Active calls of the source: *; · = no result given. Compounds with a hit are over-represented: about 3.8% of the library has one in this group of screens.

SMILES	CR mimetic SO	tim23-1 inh	tim10-1 inh	NALP3 yeast inh	TIM10 inh	tim10-1 confirm
O=C(CCc1ccccc1)N=C1SC2CS(=O)(=O)CC2N1Cc1ccc(F)cc1 (configuration not stated)	94	-11	-12	17	-17	·
CCCn1c(N)c(C(=O)COc2ccc(Br)cc2F)c(=O)n(C)c1=O	102	10	3	10	-1	·
COc1cccc(C(=O)O/N=C(\N)CS(=O)(=O)c2ccccc2)c1	113	10	0	7	9	·
Cc1cccc(NC(=S)NCCSc2ccc(Cl)cc2)c1	90	28	45*	16	35	26
Cn1c(=O)oc2cc(S(=O)(=O)N3CCN(c4ccccc4F)CC3)ccc21	116	5	-6	10	4	·
C#CCOCCOCCOCCNc1nc(N2CCN(C(=O)C([C@@H](C)O)n3cc([C@@H](N)CCCCN)nn3)CC2)nc(N2CCN(C(=O)[C@H](CCCCN)n3cc([C@@H](N)CC(N)=O)nn3)CC2)n1 (some centres not stated)	103	13	7	3	-2	·
Clc1cccc(/C=N/Nc2ncnc3ccccc23)c1	94	35	40*	21	39	18
S=C(NCCC(c1ccccc1)c1ccccc1)Nc1ccccc1Cl	106	38	34	26	26	·
Cc1ccsc1C1NC(=O)c2c(sc3c2CCCC3)N1 (configuration not stated)	92	48	48*	-8	38	35*
O=C(Nc1ccc(Cl)cc1C(=O)N1CCCC1)c1cccc([N+](=O)[O-])c1	110	31	35	5	28	·
O=C(Cc1ccccc1F)c1ccc(O)cc1O	105	50	43*	7	22	31*
COCCOc1ccc(C(F)(F)F)cc1NC(=O)COC(=O)c1ccc(N2CCCC2=O)cc1	117	8	8	12	-5	·
CC(C)N(C(=S)Nc1cc(S(=O)(=O)N2CCOCC2)ccc1Cl)c1ccccc1	112	3	-3	21	9	·
CC(=O)Nc1ccc(NC(=O)COC(=O)c2c(-c3ccccc3)noc2C)cc1	82	13	2	22	20	·
CCCCn1c(N)c(N(Cc2ccccc2OC)C(=O)c2cc(=O)[nH]c3ccccc23)c(=O)[nH]c1=O	104	-4	20	18	-6	·
CCCOC(=O)c1ccc(NS(=O)(=O)c2cccs2)cc1	91	38	54*	17	30	35*
CCOC(=O)c1c(C)oc2ccc(NS(=O)(=O)c3cccs3)cc12	100	37	42*	-1	29	21
Brc1ccccc1-c1nnc2sc(-c3ccc4c(c3)OCCO4)nn12	109	42	49*	17	34	24
O=C(Oc1ccc(C(=S)N2CCCCC2)cc1)c1ccccc1F	93	38	56*	3	24	28
Cc1c(C(=O)N2CCN(c3ccc(C(F)(F)F)cn3)CC2)oc2ccccc12	93	33	41*	16	26	37*
COc1cc(S(=O)(=O)Nc2c(C)cc(C)cc2C)ccc1Cl	100	6	28	9	32	·
C/C(=N\NC(=O)c1ccccc1)C1C2C=CC(C2)C1(C)C (configuration not stated)	89	10	10	13	8	·
C/C(=N\NC(=S)NCc1ccccc1)c1ccco1	102	-18	17	-15	23	·
COc1cc(C(=O)O/N=C(\N)Cc2ccc([N+](=O)[O-])cc2)cc(OC)c1OC	106	22	63*	-18	25	53*
O=C(N/N=C/c1ccc(OC2CSC2)cc1)c1ccccc1	87	18	14	17	-2	·
SMILES	CR mimetic SO	tim23-1 inh	tim10-1 inh	NALP3 yeast inh	TIM10 inh	tim10-1 confirm
O=C1C2C3C=CC(C4CC34)C2C(=O)N1CCCCN1CCN(c2ccc(F)cc2)CC1 (configuration not stated)	92	-1	18	23	-1	·
CCCc1cc(=O)[nH]c(SCC(=O)Nc2sc3c(c2C#N)CCC(C)C3)n1 (configuration not stated)	103	21	47*	-2	14	-8
Cc1ccc(S(=O)(=O)N2CCOCC2)cc1C(=O)NC(=S)N1CC(C)OC(C)C1 (configuration not stated)	102	2	14	9	-11	·
O=C(C(Cc1ccccc1)n1cccc1)N1CCN(Cc2ccccc2)CC1 (configuration not stated)	98	21	42*	7	11	5
CCOC(=O)c1ccc(N2C(=O)C=CC2=O)cc1	68	23	82*	20	14	92*
Fc1ccccc1CNCCC(Cc1ccccc1)c1ccc2c(c1)OCO2 (configuration not stated)	92	13	47*	5	10	28
COc1cc(/C=C2\SC(=S)NC2=O)ccc1OS(=O)(=O)c1ccccc1	124	23	43*	-18	26	33*
CCCCn1c(N)c(N(CC(C)C)C(=O)c2oc3c(Cl)cccc3c2C)c(=O)[nH]c1=O	82	0	-4	11	0	·
COc1ccc(CC(C(=O)Nc2cccc(F)c2)c2nn[nH]n2)c(OC)c1 (configuration not stated)	114	-1	9	6	6	·
O=C(NN1CCOCC1)c1ccc(Br)cc1	98	10	42*	18	8	-6
Cc1cccc(OCC(=O)O/N=C(\N)c2ccccn2)c1C	104	24	35	27	21	·
N#C/C(=C\c1cccc([N+](=O)[O-])c1)C(=O)Nc1cccnc1	108	28	26	-4	1	·
Cc1cc(C)c(-c2c(O)c3cccc4c3n(c2=O)CCC4)c(C)c1	102	47	47*	21	15	26
O=C(c1cc2c(s1)CCCC2)N1CCN(S(=O)(=O)c2ccccc2C(F)(F)F)CC1	98	35	41*	13	13	29
Cc1ccnc(SCc2cc(=O)c(OC(=O)c3ccc(Br)o3)co2)n1	111	38	46*	1	37	29*
COc1ccc(NC(=O)C(Cl)=C(Cl)Cl)cn1	·	-21	-37	4	-17	·
COc1ccc(OC2CCN(S(=O)(=O)c3ccc(OC)cc3)CC2)cc1	120	45	43*	26	8	42*
Cc1[nH]c2ccccc2c1N=Nc1cc(C(=O)O)cc(C(=O)O)c1	83	4	-3	23	-8	·
Clc1cccc(CN2CCc3c([nH]c4ccccc34)C2)c1	101	25	45*	8	35	44*
CC(C)c1ccc(NC(=O)c2cc(S(=O)(=O)NCC3COc4ccccc4O3)ccc2F)cc1 (configuration not stated)	117	34	43*	3	38	43*
COc1ccc(C2=NO[C@@](CC(=O)O)(C(=O)Nc3ccc4c(c3)OCCO4)C2)cc1	117	22	28	22	-4	·
